# A selection: hits, their analogues and other compounds. The true share with any hit is near 7.8%.
# HCV inhibitor – qHTS Assay for Inhibitors of Hepatitis C Virus (HCV). hit rate 3.4% among 340,000. Potency, µM (top dose mostly 41.8 µM), inactives show at the highest dose activity change, negative = inhibition, most hits filed as inhibitors. Huh7.5.1 HCVcc-Cre infection, luciferase reporter, 44 h; active = well fitted inhibition curve with a large enough effect; inconclusive = small, poorly fitted or top-dose-only effect, or another doubt; inactive = no such curve, though single readings can be large or run the other way; also: potency is read from the fitted curve at half-maximal effect
#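 Seed cells (1,000/well) for 4 h; treat with compound and infect with HCVcc-Cre, moi about 0.5. Incubate 44 h, then detect luciferase activity.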
# Vaccinia Venus – qHTS for Stage-Specific Inhibitors of Vaccinia Orthopoxvirus: Venus Reporter Primary qHTS; Vaccinia virus Venus reporter expression, fluorescence; Potency, µM (titrated, usually from 36.5 µM), for inactives: top-dose activity change, negative = inhibition, hits mostly inhibitors; AID 720580, 2013; hit rate 0.46% among 330,000; calls by dose curve; tested in A549 cells; also: potency is read from the fitted curve at half-maximal effect; nearly all actives have a fitted effect of over 30% in size
# VACV mCherry inh – qHTS for Stage-Specific Inhibitors of Vaccinia Orthopoxvirus: mCherry Reporter Primary qHTS; Potency, µM (titrated, usually from 36.5 µM), for the others: top-dose activity change, negative = inhibition, most hits filed as inhibitors; hit rate 0.63% among 310,000; Vaccinia virus mCherry reporter infection, fluorescence; calls by dose curve; tested in A549 cells; also: potency is read from the fitted curve at half-maximal effect; nearly all actives have a fitted effect of over 35% in size
# HCMV inh – qHTS Assay for inhibitors of the human cytomegalovirus (HCMV); HFF cells, HCMV-luciferase reporter, 72 h; hits give low values; activity change, negative = inhibition, % at 57.5 µM; AID 1259415, 2018; hit rate 4.5% among 410,000; in the data active = activity change below about -60%; inconclusive = no clear call, values can overlap the other calls; inactive = above about -39%
#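 Two compound doses tested in HFFs infected with HCMV-luciferase, MOI 1 PFU/cell, 72 h at 37C. Lysate luminescence read with OneGlo; data normalized against buffer-only and 10uM Salinomycin inhibitor controls.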
# LASV entry inh – qHTS for Inhibitors of binding or entry into cells for Lassa Virus; hit rate 1.2% among 300,000; AID 540256, 2011; Potency, µM (doses to about 37.9 µM), for the others: at the top dose activity change, negative = inhibition, most hits filed as inhibitors; Lassa virus pseudotype entry inhibition, cell reporter; calls by dose curve; tested in HEK293 cells; also: potency is read from the fitted curve at half-maximal effect; nearly all actives have a fitted effect of over 50% in size
# Marburg entry inh – qHTS for inhibitors of binding or entry into cells for Marburg Virus; Marburg virus pseudotyped entry inhibition, cell reporter; hit rate 1.8% among 300,000; Potency, µM (titrated, usually from 37.8 µM), without a hit: top-dose activity change, negative = inhibition, hits mostly inhibitors; calls by dose curve; tested in HEK293 cells; also: potency is read from the fitted curve at half-maximal effect
# * = called active by the depositor; i = inactive; u = inconclusive; x = not tested or not shown; [ ] = remark or other dose. % is scaled to controls: 0 for no effect and ±100 for the full control effect.
SMILES,HCV inhibitor,Vaccinia Venus,VACV mCherry inh,HCMV inh,LASV entry inh,Marburg entry inh
COc1ccccc1C(=O)N[C@@H]1c2ccccc2C2(CCN(Cc3ccc(C)o3)CC2)[C@H]1O,x,-23.6%,-4.6%,x,x,x
COc1ccccc1-c1ccnc(-n2ncc(C(=O)NC3CCCN(Cc4ccccc4)C3)c2C)n1 (stereo not drawn),x,3.2%,-16.5%,x,x,x
COc1ccc(-c2cc(C(F)(F)F)nc(SCC(=O)N3CCCCC3)n2)cc1OC,x,-5.2%,0.1%,-13.2,-24.4%[46.1 µM],-1.6%[46.1 µM]
N#C/C(=C/c1ccc(C(=O)O)cc1)C(=O)Nc1ccccc1,6.3%,-5.0%,i,-24.8,14.9%,u
CCN(CC)C(=O)c1oc2ccc(S(=O)(=O)N3CCCCCC3)cc2c1C,25.1µM*,-16.3%,-0.9%,u,u,u
CCCCCc1nc2c(c(=O)c3ccccc3n2C)c(=O)n1C1CCCCCC1,u,-12.5%,-5.6%,u,15.8µM*,u
O=C(N/N=C/c1ccc2ncccc2c1)c1ccco1,-23.0%,-10.9%,-21.2%,4.8,2.51µM*,1.26µM*
CC(Oc1ccc(Br)cc1)C(=O)Nc1ccc(S(=O)(=O)N(C)C2CCN(C)CC2)cc1 (stereo not drawn),6.31µM*,u,-7.2%,u,u,u
COc1ccc(NC(=O)c2cccc(S(=O)(=O)Nc3ccc(Br)cc3)c2)cn1,u,u,u,-90.4*,u,u
O=C1CC(c2ccccc2)Cc2[nH]c(=O)c(C(=O)O)cc21 (stereo not drawn),x,-4.0%,34.5%,x,x,x
Cc1cc(C)c(OCC(=O)N(Cc2ccco2)Cc2ccco2)c(C)c1,x,-6.4%,0.9%,-20.2,1.3%[46.1 µM],-12.8%[46.1 µM]
COc1ccc(/C=N/Nc2nnc(Cc3ccc(OC)c(OC)c3)c(=O)[nH]2)cc1,0.7%,-6.2%,-5.4%,-68.0*,-3.4%,-51.7%
O=C(C[C@H]1C[C@H](C(=O)N2CCOCC2)[C@@]2(CCC3CCCC3)c3[nH]c4cc(-c5ccco5)ccc4c3CCN2C1=O)NCc1ccco1,-26.4%,-18.0%,u,-6.6,x,0.7%
COc1cc(CNC2CCCC2)cc(Cl)c1OCc1ccccc1F,10µM*,15.8µM*,u,u,u,u
CCOC(=O)[C@]12Cc3cc(Cl)ccc3[C@H]1N(Cc1ccccc1)C(=O)c1cc(OC)ccc12,x,u,u,-106.3*,x,x
CCc1ccccc1N(CC)C(=O)Cn1nc(Cc2ccncc2)c2ccccc2c1=O,x,-13.8%,-16.0%,-71.7*,-6.1%[46.1 µM],u
CN(C)C(=O)Oc1ccc2oc(=O)cc(-c3cc4ccccc4o3)c2c1,11.2µM*,x,x,-20.0,x,x
CC(=O)C1CCC2C3CC=C4CC(SC(=N)N)CCC4(C)C3CCC12C (stereo not drawn),u,15.8µM*,u,9.4,u,11.2µM*
O=C(CSc1nc2ccccc2c(=O)n1CC1CCCO1)NCc1ccccc1 (stereo not drawn),-13.3%,-5.2%,i,12.4,0.0%,-10.4%
COc1ccc2oc(C(=O)Nc3ccc(S(=O)(=O)N(C)C4CCN(C)CC4)cc3)c(C)c2c1,11.2µM*,x,x,-112.5*,x,x
CCC(=O)N1CCN(c2nc(CC)nc3sc4c(c23)CCCC4)CC1,u,-25.8%,-13.8%,-27.7,u,-30.0%
CC(OC(=O)c1ccccc1NS(=O)(=O)c1cccc(C(F)(F)F)c1)C(=O)N(C)Cc1ccccc1 (stereo not drawn),u,-15.2%,-7.8%,u,u,7.08µM*
O=c1[nH]c2ccccc2n1C1CCN(C(CCc2ccccc2)c2nnnn2C2CCCC2)CC1 (stereo not drawn),x,u,u,-101.7*,x,x
O=C(NCc1ccccc1)C1=C[C@@H](c2ccc(Br)cc2)C[C@@H](OCc2ccc(CO)cc2)O1,u,u,-26.3%,-15.5,x,x
COc1ccc(C2C=C(C34CC5CC(CC(C5)C3)C4)NC(=S)N2)cc1 (stereo not drawn),-16.3%,x,x,-22.3,u,14.6µM*
SMILES,HCV inhibitor,Vaccinia Venus,VACV mCherry inh,HCMV inh,LASV entry inh,Marburg entry inh
CC(C)(C)c1ccc(C(=O)Nc2ccc(S(=O)(=O)Nc3cnc4ccccc4n3)cc2)cc1,14.4%,-2.1%,-6.3%,-70.5*,-7.8%,u
CC1CC(C)CN(CC(O)COCCOc2ccc(Br)cc2)C1 (stereo not drawn),u,-14.8%,-14.8%,-34.3,u,13µM*
CCOC(=O)c1c(NC(=O)c2ccc(OC)cc2)sc2c1CCCCC2,x,5.0%,-2.8%,3.7,-17.5%[46.1 µM],x
CCCn1c2ccccc2c2cnn(CC(=O)N3CCN(c4ccccc4F)CC3)c(=O)c21,x,-8.0%,i,-35.2,3.2%[46.1 µM],x
COc1ccc(NC(=O)CN(C)S(=O)(=O)c2ccc3nc(C)sc3c2)cc1Cl,x,-11.4%,-16.6%,-68.6*,-2.3%[46.1 µM],-1.9%[46.1 µM]
CCN(CC)CCNc1ccc(CO)c2oc3cc(Cl)ccc3c(=O)c12,x,u,u,-28.3,x,x
C=CCOc1ccc(CNc2nccs2)cc1OCC,u,-19.6%,x,-63.6*,-4.6%,14.4%
CC(C)C[C@@H](CN1CCC[C@@H]1CN1C(=S)NC[C@@H]1Cc1ccccc1)N1C[C@H](Cc2ccc(O)cc2)N(CC2CCCCC2)C1=S,x,-0.5%,43.7%,-4.9,x,x
N#Cc1ccccc1NC(=O)C(=O)NCCc1csc2nc(-c3cccc(F)c3)nn12,x,-17.2%,i,-12.5,29.0%[46.1 µM],x
COc1ccc(Cl)cc1NC(=O)c1cc(C)no1,10µM*,-8.2%,i,55.8,5.4%[46.1 µM],5.3%[46.1 µM]
CC1=C(C(=O)NCc2cccc(Br)c2)C2(CCCCC2)OC1=O,x,-5.4%,-10.0%,-11.7,12.3%[46.1 µM],x
O=C(Nc1cccc(S(=O)(=O)N2CCCCC2)c1)c1ccc2c(=O)n3c(nc2c1)CCCCC3,6.31µM*,u,-28.7%,-88.3*,u,3.16µM*
COc1ccc2c(c1)[C@@]1(OCCC=C[C@@H]1C)C(=O)N2CC1CC1,x,x,x,x,x,-6.7%[14.2 µM]
c1ccc2sc(C3(N4CCCCC4)CCCCC3)cc2c1,x,-6.4%,i,x,u,7.08µM*
Cc1cc(N=O)no1,x,x,x,3.9,x,x
CCC1CCCCN1CCCNC(=O)c1csc2c1CCCCC2 (stereo not drawn),-0.5%,x,x,-31.4,x,x
COC(=O)C[C@H](NC(=O)Cn1cnc(C(=O)Nc2ccc(C)c(C)c2)n1)C(=O)OC,13.4%,-0.9%,-8.2%,-65.1*,x,1.9%
COc1ccc(N2CC(C(=O)Nc3nccs3)CC2=O)cc1 (stereo not drawn),16.9%,x,x,-78.1*,3.0%,28.1%
CCCn1c(-c2cccc(F)c2)nc2c1c(=O)[nH]c(=O)n2Cc1ccccc1,4.2%,-7.0%,i,-12.8,u,-22.7%[46.1 µM]
CCC(=O)N1CCN(c2ccc(NC(=O)c3ccc([N+](=O)[O-])o3)cc2Cl)CC1,u,11.2µM*,12.6µM*,-95.6*,u,u
CCN(CC)C(=O)c1oc2ccc(S(=O)(=O)N3CC(C)CC(C)C3)cc2c1C (stereo not drawn),3.55µM*,-12.5%,-10.7%,-87.9*,u,u
CCCCCN1C(=O)c2cc(OC)ccc2[C@@]2(C(=O)OCC)Cc3cc(Cl)ccc3[C@@H]12,x,u,u,-103.4*,x,x
COc1ccc(NC(=O)c2cccc(Oc3ccccc3)c2)cn1,u,-21.2%,-6.5%,u,u,7.94µM*

# Compound activity deposited in PubChem BioAssay by National Center for Advancing Translational Sciences (NCATS).
